{"source": "PubChem BioAssay AID1835", "about": "(Johns Hopkins Ion Channel Center, 2009)", "note": "In all, about 2,400 compounds went through this assay and about 750 (31%) were called active. The list shows a part of the results. Unmarked numbers belong to inactive results.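 Rule for the calls: active = median signal gain over dofetilide-blocked control wells reaching their mean plus 3 SD, so readout 1 at least 0; inactive = the rest.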"}
{"target": "Voltage-gated inwardly rectifying potassium channel KCNH2 (Homo sapiens) (UniProt Q12809)", "sequence (Q12809 whole entry, looked up)": "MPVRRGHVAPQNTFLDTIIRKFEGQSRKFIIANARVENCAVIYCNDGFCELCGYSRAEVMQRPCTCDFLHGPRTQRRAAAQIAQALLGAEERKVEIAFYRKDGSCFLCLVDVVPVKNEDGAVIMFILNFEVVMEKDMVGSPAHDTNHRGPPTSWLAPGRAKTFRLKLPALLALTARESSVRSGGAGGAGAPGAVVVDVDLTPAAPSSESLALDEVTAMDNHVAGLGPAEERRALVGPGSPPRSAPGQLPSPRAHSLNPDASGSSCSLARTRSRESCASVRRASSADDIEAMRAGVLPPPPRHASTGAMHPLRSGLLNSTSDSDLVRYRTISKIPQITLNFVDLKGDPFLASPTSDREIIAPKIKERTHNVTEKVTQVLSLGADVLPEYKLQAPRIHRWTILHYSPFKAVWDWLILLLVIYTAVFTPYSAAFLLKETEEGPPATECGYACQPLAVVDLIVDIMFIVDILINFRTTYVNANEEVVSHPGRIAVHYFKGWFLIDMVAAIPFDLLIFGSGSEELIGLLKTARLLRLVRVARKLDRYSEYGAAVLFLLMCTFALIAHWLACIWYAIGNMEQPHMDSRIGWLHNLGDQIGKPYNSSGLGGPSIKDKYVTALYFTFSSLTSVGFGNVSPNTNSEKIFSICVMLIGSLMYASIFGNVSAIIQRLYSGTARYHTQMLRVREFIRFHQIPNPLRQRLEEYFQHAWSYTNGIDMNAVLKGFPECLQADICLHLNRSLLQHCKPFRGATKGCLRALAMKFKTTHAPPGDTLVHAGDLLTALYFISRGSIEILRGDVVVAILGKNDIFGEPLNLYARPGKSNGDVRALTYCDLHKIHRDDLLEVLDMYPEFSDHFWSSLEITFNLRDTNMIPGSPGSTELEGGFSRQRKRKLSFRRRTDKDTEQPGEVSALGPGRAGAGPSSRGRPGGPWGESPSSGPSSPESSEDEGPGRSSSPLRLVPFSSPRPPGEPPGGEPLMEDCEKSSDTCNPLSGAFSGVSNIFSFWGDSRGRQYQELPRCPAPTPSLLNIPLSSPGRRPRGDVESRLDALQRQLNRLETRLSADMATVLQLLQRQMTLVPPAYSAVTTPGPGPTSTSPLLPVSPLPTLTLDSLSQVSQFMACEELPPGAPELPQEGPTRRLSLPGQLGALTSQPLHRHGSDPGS", "test": "modulators restoring hERG flux under dofetilide – cell-based, thallium flux, duplicate retest, dofetilide IC70, confirmation (AID 1835)", "conditions": "hERG cell line, FluxOR thallium flux, dofetilide-blocked; at 10 µM; active compounds read high"}
{"smiles": "Cc1cccc(/N=C/c2sc3ccccc3c2O)n1", "activity increase over dofetilide control, less the hit threshold": "-13%"}
{"smiles": "CCOC(=O)C1=NN(C(=O)c2ccccc2)C(O)(c2ccc(C)cc2)C1", "note": "(stereo not drawn)", "activity increase over dofetilide control, less the hit threshold": "1% (active)"}
{"smiles": "Cc1nc2c(C(=O)NCc3cccs3)cnn2c(C)c1Cc1ccccc1", "activity increase over dofetilide control, less the hit threshold": "-12%"}
{"smiles": "COc1cccc2sc(Nc3nc(-c4ccccn4)cs3)nc12", "activity increase over dofetilide control, less the hit threshold": "-19%"}
{"smiles": "CC(C)Oc1ccc(CNC(=O)C2CCN(C(=O)N3CCOc4ccccc43)CC2)cc1", "activity increase over dofetilide control, less the hit threshold": "-31%"}
{"smiles": "CCN1C(=O)[C@H]2[C@@H](c3ccc(-c4ccc(OC)cc4)cc3)N[C@@](C)(C(=O)OC)[C@H]2C1=O", "activity increase over dofetilide control, less the hit threshold": "-4%"}
{"smiles": "Cc1ccc(-c2csc3nc[nH]c(=S)c23)cc1C", "activity increase over dofetilide control, less the hit threshold": "36% (active)"}
{"smiles": "Cc1cccc(N=Cc2cc(Br)cc(Cl)c2O)c1", "activity increase over dofetilide control, less the hit threshold": "5% (active)"}
{"smiles": "O=C(Cn1cncn1)c1ccccc1Br", "activity increase over dofetilide control, less the hit threshold": "-24%"}
{"smiles": "CCOc1cc(N2CCOCC2)c(OCC)cc1NC(=O)CCC1CCCC1", "activity increase over dofetilide control, less the hit threshold": "-11%"}
{"smiles": "O=C(NC1CCCC1)c1ccc(Br)o1", "activity increase over dofetilide control, less the hit threshold": "-5%"}
{"smiles": "O=c1cc(-c2c(F)c(F)c(F)c(F)c2F)oc2ccccc12", "activity increase over dofetilide control, less the hit threshold": "2% (active)"}
{"smiles": "COC(=O)C1=NN(C(=O)c2cccc(Br)c2)C(O)(c2ccc(Cl)cc2)C1", "note": "(stereo not drawn)", "activity increase over dofetilide control, less the hit threshold": "86% (active)"}
{"smiles": "O=C(NC(=S)Nc1ccccc1)c1cccs1", "activity increase over dofetilide control, less the hit threshold": "12% (active)"}
{"smiles": "CCOC(=O)c1sc2nc(N3CCOCC3)c3c(c2c1N)CCN(Cc1ccccc1)C3", "activity increase over dofetilide control, less the hit threshold": "-5%"}
{"smiles": "COc1ccc(NC(=O)COC(=O)c2c(C)noc2C)c(OC)c1", "activity increase over dofetilide control, less the hit threshold": "-2%"}
{"smiles": "COc1ccc(OCC(=O)NNC(=O)C(=O)Nc2ccc(C)cc2)cc1", "activity increase over dofetilide control, less the hit threshold": "-11%"}
{"smiles": "O=C(Nc1ccccc1C(=O)O)c1cncc(Br)c1", "activity increase over dofetilide control, less the hit threshold": "12% (active)"}
{"smiles": "C=CCN(CC=C)C(=S)NC(=O)c1ccc(C)c(Br)c1", "activity increase over dofetilide control, less the hit threshold": "100% (active)"}
{"smiles": "Nc1ncnc(Oc2cccc3cccnc23)c1[N+](=O)[O-]", "activity increase over dofetilide control, less the hit threshold": "-12%"}
{"smiles": "O=C(O)Cc1sc(-c2ccc(Cl)cc2)nc1-c1ccccc1", "activity increase over dofetilide control, less the hit threshold": "-10%"}
{"smiles": "Cc1nc(NC(=O)c2ccco2)sc1C(=O)O", "activity increase over dofetilide control, less the hit threshold": "-10%"}
{"smiles": "CCCn1c(SCN2C(=O)c3ccccc3C2=O)nc2cc(Cl)ccc2c1=O", "activity increase over dofetilide control, less the hit threshold": "20% (active)"}
{"smiles": "Cc1ccc(C(=O)NNc2cc(N3CCCC3)nc(N3CCCC3)n2)cc1", "activity increase over dofetilide control, less the hit threshold": "-6%"}
{"smiles": "COc1ccc(C(=O)Nc2ccc(-n3nncc3C(C)(C)C)cc2)cc1", "activity increase over dofetilide control, less the hit threshold": "-4%"}
{"smiles": "CCCCCC/C(C)=C1/SC(=S)NC1=O", "activity increase over dofetilide control, less the hit threshold": "87% (active)"}
{"smiles": "Cc1ccc(NC(=O)CN2C(=O)S/C(=C/c3ccc(-c4cc(C(=O)O)ccc4C)o3)C2=O)cc1C", "activity increase over dofetilide control, less the hit threshold": "-29%"}
{"smiles": "Cc1nnc2ccc(-c3cccc(NC(=O)c4ccc(Cl)nc4)c3)nn12", "activity increase over dofetilide control, less the hit threshold": "-12%"}
{"smiles": "S=c1[nH]c2ccc(Cl)cc2s1", "activity increase over dofetilide control, less the hit threshold": "91% (active)"}
{"smiles": "Cc1ccc(S(=O)(=O)NC(=S)NC2CCCCC2)cc1", "activity increase over dofetilide control, less the hit threshold": "3% (active)"}
{"smiles": "O=C(COc1ccc2c3c(c(=O)oc2c1)CCC3)N[C@@H](Cc1ccccc1)C(=O)O", "activity increase over dofetilide control, less the hit threshold": "9% (active)"}
{"smiles": "OC(COC(c1ccccc1)c1ccccc1)CN1CCCCC1", "note": "(stereo not drawn)", "activity increase over dofetilide control, less the hit threshold": "-18%"}
{"smiles": "O=C(NCc1ccco1)C1CCN(C(=O)Cc2ccccc2)CC1", "activity increase over dofetilide control, less the hit threshold": "-7%"}
{"smiles": "COc1ccc(S(=O)(=O)Nc2ccc(O)c3ccccc23)cc1", "activity increase over dofetilide control, less the hit threshold": "-21%"}
{"smiles": "COc1ccc(C(=O)CC(=O)C(=O)Nc2ccccc2C(F)(F)F)cc1", "activity increase over dofetilide control, less the hit threshold": "13% (active)"}
{"smiles": "COc1ccccc1CNC(=O)CCCC(=O)n1ncc2cc(C)ccc21", "activity increase over dofetilide control, less the hit threshold": "-12%"}
{"smiles": "Cc1ccc(-c2cccc(C3CC=CC4C3C(=O)N(Cc3ccccc3)C4c3ccc4ccccc4c3)c2)cc1", "note": "(stereo not drawn)", "activity increase over dofetilide control, less the hit threshold": "-1%"}
{"smiles": "CC(=O)C1=C(O)C(=O)N(c2cccnc2)C1c1ccc(Cl)cc1", "note": "(stereo not drawn)", "activity increase over dofetilide control, less the hit threshold": "-30%"}
{"smiles": "CCOC(=O)C1=NN(C(=O)c2cccc(Br)c2)C(O)(C(C)(C)C)C1", "note": "(stereo not drawn)", "activity increase over dofetilide control, less the hit threshold": "79% (active)"}
{"smiles": "COc1ccccc1-n1c(C)nc2cc(C(=O)NCc3ccc4c(c3)OCO4)ccc21", "activity increase over dofetilide control, less the hit threshold": "-27%"}
{"smiles": "Fc1cccc2sc(Nc3nc4c(F)cccc4s3)nc12", "activity increase over dofetilide control, less the hit threshold": "22% (active)"}
{"smiles": "Cc1ccc(C(C(=O)NC(C)(C)C)N(Cc2cccnc2)C(=O)C(=O)NC2CCCCC2)o1", "note": "(stereo not drawn)", "activity increase over dofetilide control, less the hit threshold": "0% (active)"}
{"smiles": "CCCCOC(=O)Cn1c2ccc(OC)cc2c2nc3ccccc3nc21", "activity increase over dofetilide control, less the hit threshold": "-28%"}
{"smiles": "O=C(NC(=S)Nc1ccc(N2CCCCC2)cc1)c1ccco1", "activity increase over dofetilide control, less the hit threshold": "45% (active)"}
{"smiles": "COC(=O)C(C)Sc1nnc(Cc2cc(=O)[nH]c(=O)[nH]2)n1-c1cccc(OC)c1", "note": "(stereo not drawn)", "activity increase over dofetilide control, less the hit threshold": "-17%"}
{"smiles": "NS(=O)(=O)c1ccc(NC(=S)NCc2cccs2)cc1", "activity increase over dofetilide control, less the hit threshold": "-9%"}
{"smiles": "COc1ccc(/C=N/NC(=O)C(=O)N2CCCC2)cc1", "activity increase over dofetilide control, less the hit threshold": "-4%"}
{"smiles": "O=C(OCc1ccccc1)/C(=C/c1cccc([N+](=O)[O-])c1)NC(=O)c1ccco1", "activity increase over dofetilide control, less the hit threshold": "-5%"}
{"smiles": "C=CCn1c(SCC(N)=O)nc2scc(-c3ccc(C)o3)c2c1=O", "activity increase over dofetilide control, less the hit threshold": "-19%"}
{"smiles": "Cc1ccc(C(=C2C3C=CC2C2C(=O)NC(=O)C32)c2ccc(C)cc2)cc1", "note": "(stereo not drawn)", "activity increase over dofetilide control, less the hit threshold": "-15%"}
{"smiles": "C/C(=N\\NC(=S)Nc1cccc(C)c1)c1ccco1", "activity increase over dofetilide control, less the hit threshold": "-26%"}
{"smiles": "CCOC(=O)c1ccc(Oc2cc(C)nc(SC)n2)cc1", "activity increase over dofetilide control, less the hit threshold": "10% (active)"}
{"smiles": "S=C(Nc1ccc(Cl)cc1)c1nc2ccccc2s1", "activity increase over dofetilide control, less the hit threshold": "46% (active)"}
{"smiles": "C=CCn1c(N2CCCCCC2)nc2c1c(=O)n(C)c(=O)n2C", "activity increase over dofetilide control, less the hit threshold": "-7%"}
{"smiles": "O=C(NC(=S)N1CCCc2ccccc21)c1ccc([N+](=O)[O-])cc1", "activity increase over dofetilide control, less the hit threshold": "11% (active)"}
{"smiles": "COc1ccc(NC(=O)C(=O)NNC(=O)COc2ccc(OC)cc2)cc1", "activity increase over dofetilide control, less the hit threshold": "-12%"}
{"smiles": "COC(=O)c1ccc(/C=C/c2ccc3cccc(OC)c3n2)cc1", "activity increase over dofetilide control, less the hit threshold": "-7%"}
{"smiles": "Cc1cccc(NC(=S)NC(=O)c2cc(-c3ccccc3)nc3ccccc23)c1", "activity increase over dofetilide control, less the hit threshold": "8% (active)"}
{"smiles": "CCOC(=O)N1CCN(C(=O)CCn2c(=S)[nH]c3ccsc3c2=O)CC1", "activity increase over dofetilide control, less the hit threshold": "-6%"}
{"smiles": "Cc1ccc(NC(=O)CSc2nnc(-c3cccnc3)n2-c2ccc(C)cc2)cc1", "activity increase over dofetilide control, less the hit threshold": "-20%"}
{"smiles": "Cc1cc(C)n(-c2nc3sc4c(c3c(=O)[nH]2)CCCC4)n1", "activity increase over dofetilide control, less the hit threshold": "-10%"}
{"smiles": "CC(=O)Nc1ccc(S(=O)(=O)N2CCC(NC(=O)c3ccccc3)CC2)cc1", "activity increase over dofetilide control, less the hit threshold": "-17%"}
{"smiles": "COc1cc(NS(=O)(=O)c2ccc(NC(=S)Nc3ccccc3)cc2)nc(OC)n1", "activity increase over dofetilide control, less the hit threshold": "-26%"}
